# Data: PubChem BioAssay AID623868 (Vanderbilt High Throughput Screening Facility, 2012)
# Screen size: about 2,100 compounds; about 760 (36%) were called active. The list is a sample of the results. Values without a mark were called inactive.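 How the source made its calls: active means thallium-flux fluorescence traces judged by eye to show enhanced or reduced glutamate response, manual score 1 or -1, so both directions (some results past the limit were not filed as active); inactive means the rest, including fluorescent or raised-baseline compounds.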
# Assay: non-GIRK thallium flux modulation in mGlu8 cells, confirmation, counter-screen for GIRK activator project, cell-based, HEK-293 rmGlu8, no GIRK (AID 623868);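 further: extra codes mark interference with 3 for fluorescent and 4 for baseline rise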
# Conditions: thallium flux fluorescence, at 10 µM, actives lie on both sides, codes: 1 enhancer, -1 blocker, 0 none, thallium stimulus containing EC20 glutamate
row,SMILES,manual score
1,Cc1ccc(CSc2nc3ccncc3[nH]2)cc1,0
2,CCOC(=O)c1ccccc1NC(=O)CSc1nnc(Cc2cccn2C)n1-c1ccc(C)cc1,-1 (active)
3,CCc1nnc(NC(=O)CSc2nnc(-c3c[nH]c4ccccc34)n2CC)s1,0
4,O=C(C1CCCN1S(=O)(=O)c1cccc2cccnc12)N1CCn2c1nc1ccccc12 (configuration not stated),0
5,COc1ccc(-n2c(=O)[nH]cc(C(=O)Nc3ccc(NC(C)=O)cc3)c2=O)cc1,0
6,S=c1[nH]nc(-c2ccco2)n1/N=C/c1ccc(Cl)cc1Cl,1 (active)
7,Cc1ccc(/C=N/Nc2nc(Cl)c(Cl)cc2Cl)s1,1 (active)
8,COc1ccc(CC(=O)Nc2cc(=O)n(C)c(=O)n2C)cc1,0
9,O=C(NCc1ccccc1)C(=O)Nc1nc(C23CC4CC(CC(C4)C2)C3)cs1,0
10,CC(NC(=O)COc1ccccc1)C(=O)NC1=NCCS1 (configuration not stated),0
11,O=C(NNC(=S)Nc1cccc2ccccc12)c1cccc(Br)c1,1 (active)
12,Fc1ccccc1NC(=S)N/N=C/c1ccccc1Br,1 (active)
13,COC(=O)C(CC(C)C)NC(=O)c1ccc([N+](=O)[O-])c(C)c1 (configuration not stated),0
14,S=c1[nH]nc(-c2ccco2)n1/N=C/c1ccc(Br)s1,1 (active)
15,CCN(Cc1ccccc1)C(c1ccccn1)c1nnnn1C1CCCCC1 (configuration not stated),0
16,CCCCn1c(SCC(=O)NCc2ccco2)nc2ccccc2c1=O,1 (active)
17,CCOC(=O)C(C)Oc1ccc2c(CC)cc(=O)oc2c1C (configuration not stated),-0.5
18,COc1ccc2nc(N3C(=O)/C(=C/c4ccccc4)NC3=S)sc2c1,1 (active)
19,O=C(NNC(=O)c1sccc1-n1cccc1)c1cccc(Cl)c1,1 (active)
20,Cc1ccc(C(=O)NC(=S)Nc2ccccc2C(F)(F)F)cc1C,1 (active)
21,CC(C)NC(=O)/C(=C/c1ccco1)c1ccccc1,0
22,CCN(CC)c1ccc2c(c1)OC(N)=C(C#N)C2c1cccnc1 (configuration not stated),3

row,SMILES,manual score
1,CCOC(=O)c1sc(NC(=S)NC(=O)c2ccco2)nc1C,1 (active)
2,CN(C)CCNc1nc2c(c(=O)[nH]c(=O)n2C)n1CCCc1ccccc1,0
3,COc1ccccc1NC(=O)COc1ccc(C(F)(F)F)cc1[N+](=O)[O-],0
4,O=C(NC(=S)NCCc1ccccc1)c1ccccc1,1 (active)
5,CCC/C(=N/NC(=O)c1csc(C)c1C)c1ccc(Cl)s1,0
6,CC(C)Cn1cnc2c(c(-c3ccccc3)c(-c3ccccc3)n2Cc2ccco2)c1=N,0
7,COc1ccc(C(=O)Nc2ccccc2)cc1S(=O)(=O)Nc1cc(C)on1,0
8,C=CCn1c(=O)c2c(C)c(C)sc2n2c(Nc3ccc(OC)cc3)nnc12,-1 (active)
9,COCCCNCCCOc1ccc(Cl)cc1Br,0
10,Cc1ccc(N=Nc2ccc(O)c3ncccc23)cc1,1 (active)
11,Cc1cc(C)c(-n2c(C)cc(/C=C3/NC(=O)NC3=O)c2C)c(C)c1,0
12,Cc1ccc2cccc(Oc3nnnn3-c3ccccc3)c2n1,0
13,Fc1ccc(NC(=S)Nc2ccccc2OC(F)F)cc1Cl,0
14,O=C(COc1ccccc1F)NC1CCN(Cc2ccccc2)CC1,0
15,Cc1cccc(C)c1NC(=O)C(NC(=O)c1ccccn1)c1ccc([N+](=O)[O-])cc1 (configuration not stated),0
16,CCCCn1c(-c2csc3c2CCC(C)C3)n[nH]c1=S (configuration not stated),1 (active)
17,Cc1ccccc1OCC(=O)NNC(=S)NC(=O)c1ccco1,1 (active)
18,CC(C)n1c(O)c(N=Nc2ccccn2)c2ccccc21,0
19,Cc1cc(C)c2nc(SC(C)C(=O)NCC(=O)Nc3ccc(F)c(F)c3F)cc(C)c2c1 (configuration not stated),1 (active)
20,CCSc1nnc(NC(=O)C(Cc2ccccc2)n2cccc2)s1 (configuration not stated),0
21,O=C1CS/C(=N\C(=O)N2c3ccccc3Sc3ccccc32)N1,0
22,CCCc1ccc(C(=O)N2CCN(c3ccccc3OCC)CC2)cc1,-1 (active)

row,SMILES,manual score
1,COc1ccc(CN(CCC#N)C(=S)NC(=O)c2ccccc2)cc1,1 (active)
2,CCCn1c(NCc2ccc(N(C)C)cc2)nc2ccccc21,0
3,C=CCN1C(=O)/C(=C2/Sc3ccccc3N2C)SC1=Nc1c(C)n[nH]c1C,0
4,CC(C)c1ccc(-c2noc(C3CCCN(S(C)(=O)=O)C3)n2)cc1 (configuration not stated),0
5,O=C(N/C(=N\O)c1ccccc1)Nc1ccc(Cl)cc1,0
6,CN1CCN(C(=O)c2sc(=S)n(-c3ccccc3)c2N)CC1,0
7,CN(C1CCCCC1)S(=O)(=O)c1ccc(NC(=S)NC(=O)c2cccs2)cc1,1 (active)
8,CCOC(=O)c1c(NC(=O)CSc2nnc(-c3ccncc3)n2Cc2ccco2)sc(C(C)=O)c1C,-1 (active)
9,O/N=C/c1cc(Cl)ccc1OCc1cccc2ccccc12,0
10,O=C(N/N=C1\CCCc2ccccc21)c1ccc([N+](=O)[O-])cc1,1 (active)
11,CCc1ccc(NC(=S)NNC(=O)c2ccccc2OC(F)F)cc1,1 (active)
12,CCc1ccc(/C=C/C(=O)c2cc(Br)ccc(=O)c2O)cc1,1 (active)
13,Nc1nnc(C(=O)c2ccccc2N)s1,0
14,N#Cc1ccc(-c2csc(NC3=NCCCCC3)n2)cc1,0
15,Cc1ccc(C2CC2c2n[nH]c(=S)n2-c2ccc(C)cc2)cc1 (configuration not stated),1 (active)
16,c1cc2c(cc1C1=Nn3c(nnc3C3CCCCC3)SC1)OCO2,-1 (active)
17,CCc1sc(NC(=O)CN2CCOCC2)nc1-c1ccccc1,-1 (active)
18,CCc1cccc(NC(=O)CSC2=NS(=O)(=O)c3ccccc32)c1,0
19,Cc1c(C(=O)O)sc2nc3n(c(=O)c12)CCC(C)CC3 (configuration not stated),0
20,COc1ccc(C(=O)CC(=O)C(=O)NCCc2cccc(C)c2)cc1,0.5
21,Cc1cc(NC(=O)COc2ccc(Cl)cc2Cl)n(-c2ccccc2)n1,0
22,COc1ccccc1CNC(=O)c1c(N)n(CCCN2CCOCC2)c2nc3ccccc3nc12,0

row,SMILES,manual score
1,c1cn(CC2(Cn3ccnc3)COC2)cn1,0
2,N#CC1=C(N)SC(N)=C(C#N)C1c1c(Cl)cccc1Cl,-1 (active)
3,CCCCNC(=S)N=Nc1c(O)n(Cc2ccccc2)c2ccccc12,1 (active)
4,CCCn1c(=O)c2ccccc2n2c(SCC(=O)N3CCc4ccccc4C3)nnc12,-1 (active)
5,Cc1ccccc1C(=O)NC(=S)NCCc1ccccc1,0
6,CCn1c(=NC(=O)CSC(C)=O)sc2ccccc21,1 (active)
7,O=C(O)c1cnc(-c2ccccc2)nc1Sc1ccccc1Cl,0
8,O=C(COc1ccccc1)NNC(=S)NC(=O)c1ccc(Cl)cc1Cl,1 (active)
9,CCOC(=O)c1c(NC(=O)C2C3C=CC(C3)C2C(=O)O)sc2c1CCC(CC)C2 (configuration not stated),0
10,Cc1ccc(C(=O)CC(=O)COc2ccc(Cl)cc2C)cc1,1 (active)
11,O=S(=O)(Nc1cc(Sc2cccc3cccnc23)c(O)c2ccccc12)c1ccc(F)cc1,0
12,O=C(NC(=Nc1ccccc1)N1CCOCC1)Nc1ccccc1,0
13,Cc1c(Cl)cccc1NC(=S)/C(=C(\[O-])c1ccc(Cl)s1)[n+]1ccccc1,0
14,O=C(COC(=O)CCC1CCCC1)Nc1nc2c(F)c(F)c(F)cc2s1,0
15,CC(C)(C)c1ccc(C(=O)NC(=S)Nn2cnnc2)cc1,0
16,CCNC(=S)N/N=C(\C)c1ccc(Cl)s1,1 (active)
17,COc1ccc(N(CC(=O)NCCSc2ccccn2)S(C)(=O)=O)cc1Cl,0
18,Cc1nn2c(NCCCN(C)C)c3c(nc2c1-c1ccccc1)CCC3,0
19,COc1ccc(C2=Nn3c(nnc3C3CCCCC3)SC2)cc1OC,-1 (active)
20,O=C(N/N=C\c1ccc(Cl)s1)c1cccs1,1 (active)
21,CCOC(=O)C(C)Sc1nc2c(cnn2-c2ccc(C)cc2)c(=O)[nH]1 (configuration not stated),0
22,CCCN(CCC)CC(O)Cn1cc(/C=C/C(=O)c2cccs2)c2ccccc21 (configuration not stated),3

row,SMILES,manual score
1,CCSc1nnc(NC(=O)c2nn(C(C)C)c(=O)c3ccccc23)s1,-0.5
2,Cc1ccc(NC(=S)Nc2ccc(Cl)c(Cl)c2)c(OC(F)F)c1,0
3,CCCCc1cc(=O)oc2cc(C)cc(O)c12,-0.5
4,COc1ccc(NC(=O)NC(C)c2ccncc2)cc1OC (configuration not stated),0
5,COc1ccc(NC(=O)C(=O)NNC(=O)c2cccs2)cc1,1 (active)
6,O=C(NC(=S)N1CCCc2ccccc21)c1ccc(Br)cc1,1 (active)
7,O=C(Oc1c(Cl)cc(Cl)c2cccnc12)c1cccc([N+](=O)[O-])c1,1 (active)
8,CCOc1cc(C)nc(N2CCN(C3CCCCC3)CC2)n1,0
9,Cc1ccc(-n2c(CSc3nc(C)cc(C)n3)nnc2SCC(=O)NCc2ccco2)cc1,0
10,CCOC(=O)C(CC)Sc1nnc(COc2ccc(C)cc2)n1-c1ccccc1 (configuration not stated),3
11,CN(CCC#N)C(=O)CSc1ncnc2sc(-c3ccccc3)cc12,0
12,CC1(C)CC(c2nc(-c3ccc(Br)cc3)cs2)CCS1 (configuration not stated),0
13,CCCN1C(=O)/C(=C/c2ccc(C)s2)NC1=S,1 (active)
14,COc1cc2c(cc1NC(=O)COc1ccccc1OC)oc1ccccc12,0
15,CCC(c1nnnn1Cc1ccc(OC)cc1)N(CCCO)Cc1cc2cc3c(cc2[nH]c1=O)OCO3 (configuration not stated),0
16,CCCCn1c(NC(=O)c2ccccc2Cl)c(C#N)c2nc3ccccc3nc21,0
17,CCCn1nnc(NC(=O)COc2ccc(C3CCCCC3)cc2)n1,0
18,O=C(Cc1csc(Nc2nc(=S)[nH]c3ccccc23)n1)NCc1ccccc1Cl,0
19,COc1ccc(CN2CCNC(=O)C2CC(=O)O)cc1OC (configuration not stated),0
